Screening data from PubChem.
TDP1 cell noCPT – qHTS for Inhibitors of human tyrosyl-DNA phosphodiesterase 1 (TDP1): qHTS in cells in absence of CPT. Potency, µM (titrated, usually from 46.2 µM), for inactives: top-dose activity change, negative = growth inhibition, actives largely listed as inhibitors. 420,000 tested, 15% active. DT40 Tdp1-/- hTDP1 cells, no CPT, ATP luminescence, 48 h; note: nearly all actives have a fitted effect of over 55% in size
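DT40 Tdp1-/-;hTDP1 cells, no CPT (DMSO vehicle only), 400 cells/well; compounds pin-transferred; ≥48 hr, 37 °C; CellTiter-Glo 30 min RT dark, luminescence read.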
DT40 TDP1 CPT – qHTS for Inhibitors of human tyrosyl-DNA phosphodiesterase 1 (TDP1): qHTS in cells in presence of CPT; chicken DT40 Tdp1-/-;hTDP1 cells + 20 nM CPT, ATP luminescence, 48 h; Potency, µM (doses to about 46.2 µM), without a hit: at the highest dose activity change, negative = growth inhibition, actives largely listed as inhibitors; 420,000 tested, 12% active; note: nearly all actives have a fitted effect of over 55% in size
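Chicken DT40 Tdp1-/- cells stably complemented with human TDP1 were seeded at 400 cells/well in medium containing 20 nM camptothecin, exposed to pin-transferred compounds, and grown at 37 °C for at least 48 hr. Viability was read as ATP luminescence.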
PLK1 PBD inh – qHTS for Inhibitors of PLK1-PDB (polo-like kinase 1 - polo-box domain): Primary Screen | Plk1 PBD binding of FITC phosphopeptide, fluorescence polarization | Serine/threonine-protein kinase PLK1 (Homo sapiens), P53350 | Potency, µM, for inactives: max response, negative = inhibition, actives largely listed as inhibitors | 360,000 tested, 2.8% active; note: series mostly up to about 57 µM; nearly all actives have a fitted effect of over 65% in size
Target sequence (P53350 whole entry, looked up, the tested form may be a part): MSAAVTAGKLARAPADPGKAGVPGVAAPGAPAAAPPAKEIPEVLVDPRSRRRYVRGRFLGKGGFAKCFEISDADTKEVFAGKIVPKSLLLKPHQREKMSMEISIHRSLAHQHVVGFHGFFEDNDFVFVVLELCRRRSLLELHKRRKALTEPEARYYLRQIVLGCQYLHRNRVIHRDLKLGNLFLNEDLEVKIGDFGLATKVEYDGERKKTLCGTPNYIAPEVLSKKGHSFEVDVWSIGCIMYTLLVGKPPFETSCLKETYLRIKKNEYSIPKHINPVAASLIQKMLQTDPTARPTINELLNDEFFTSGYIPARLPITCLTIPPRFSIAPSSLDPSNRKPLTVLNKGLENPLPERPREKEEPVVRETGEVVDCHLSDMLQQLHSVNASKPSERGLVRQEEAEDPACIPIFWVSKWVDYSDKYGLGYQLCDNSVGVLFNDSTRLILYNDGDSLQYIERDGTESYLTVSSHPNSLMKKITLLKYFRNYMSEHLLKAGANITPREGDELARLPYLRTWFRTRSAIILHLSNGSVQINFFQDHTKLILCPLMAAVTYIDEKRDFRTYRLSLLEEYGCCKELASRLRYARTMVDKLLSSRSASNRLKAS
TDP1 block – qHTS Assay for Inhibitors of Tyrosyl-DNA Phosphodiesterase (TDP1) | recombinant TDP1, AlphaScreen DNA substrate cleavage | Potency, µM (highest dose often 130 µM), without a hit: at the top dose activity change, negative = inhibition, hits mostly inhibitors | 350,000 tested, 0.28% active | AID 485290, 2010; note: nearly all actives have a fitted effect of over 40% in size
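Tdp1 1 nM final; 15 min RT w/ cpd; substrate 15 nM, 5 min; beads 10 ug/ml, 10 min; AlphaScreen read. Neg ctrl: no enzyme.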
VDR inh – Inhibitors of the vitamin D receptor (VDR): qHTS. Vitamin D3 receptor (Homo sapiens), P11473. VDR-SRC2-3 peptide fluorescence polarization, 2 h. Potency, µM, inactives show max response, negative = inhibition, actives largely listed as inhibitors. 400,000 tested, 0.93% active. AID 504847, 2011
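Inhibition of the VDR/SRC2-3 peptide interaction is quantified by fluorescence polarization. Compounds (23 nl, pintool) incubate with the reagents for 2 hours at ambient room temperature.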
GCN5L2 inh – qHTS Assay for Inhibitors of GCN5L2; Potency, µM (top dose mostly 58.9 µM), for the others: at the highest dose activity change, negative = inhibition, most hits filed as inhibitors; Histone acetyltransferase KAT2A (Homo sapiens), Q92830; GCN5L2 HAT assay, ThioGlo1 CoA-SH fluorescence; 390,000 tested, 0.21% active
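GCN5L2 (20 nM) in 50mM HEPES pH 7.5, 0.1mM EDTA, 0.01% Tween-20 preincubated 15 min with compounds at room temperature. Reaction started with H3(1-25) 75uM, acetyl-CoA 70uM, ThioGlo1 50uM; CoA-thiol fluorescence (Ex340/Em540) read at 0 and 20 min.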
An asterisk follows results filed as active; ? = inconclusive; nt = not tested or not shown; [ ] = remark or other dose. Only some compounds are listed: those with a hit (about 18% of all), similar ones and a draw of the others. Calls come from the whole dose curve; as a rule, active = well fitted curve in the direction sought with a large enough effect; inconclusive = small, poorly fitted or top-dose-only effect, or another doubt; inactive = no such curve, though single readings can be large; an effect the other way counts as inactive or inconclusive. % is set by controls: 0 for no effect and ±100 for the full control effect; potency is the fitted concentration of half-maximal effect.

SMILES | TDP1 cell noCPT | DT40 TDP1 CPT | PLK1 PBD inh | TDP1 block | VDR inh | GCN5L2 inh
CCCNC(=O)C1(C)CCN(C(=O)c2ccc3sccc3c2)C1 (stereo not given) | -6.7% | -12.2% | -8.2% | nt | nt | nt
O=C(Nc1cccc(C(F)(F)F)c1)OCCN1CCN(Cc2ccccc2)CCC1=O | ? | 20.6µM* | 0.9% | 7.1% | 3.2% | -14.3%
CC1(C)CC(=O)C=C(c2ccc(-c3ccc4[nH]ccc4c3)cc2)C1=O | 25.9µM* | ? | -3.1% | nt | nt | nt
O=C(NCC1CCOCC1)c1cc(COc2ccc(F)cc2F)on1 | -15.6% | -15.4% | -10.7% | 0.8% | 5.9% | -1.0%
COc1cccc(CN2CCCC(C(=O)Nc3ccc(-c4cscn4)cc3)C2)c1 (stereo not given) | ? | ? | -10.0% | 5.0% | -23.2% | ?
Cc1c(CCNC(=O)c2ccc(Br)o2)sc2nc(-c3ccc(Cl)cc3)nn12 | 23.1µM* | 18.4µM* | nt | 2.6% | 17.7% | -13.2%
O=c1c2cc(Cl)ccc2[nH]c(=S)n1Cc1ccco1 | ? | ? | ? | 8.2% | 1.5% | -1.4%
CC(=O)N1c2ccc(S(=O)(=O)NCC3CCC(C(=O)Nc4cc(C)ccc4C)CC3)cc2CC1C (stereo not given) | 18.4µM* | 23.1µM* | nt | -2.6% | 10.7% | -6.9%
COC(=O)c1ccc(C(=O)N2CCCCCC2(C)C(=O)NC(C)C)cc1 (stereo not given) | -22.1% | ? | -1.1% | nt | nt | nt
CCN1CCN(c2ccc(S(=O)(=O)N3CCOCC3)cc2NC(=O)C(C)Oc2ccc(Cl)cc2)CC1 (stereo not given) | 18.4µM* | ? | -0.1% | 0.0% | -8.2% | -3.7%
COc1ccc(/C=N/NC(=O)c2[nH]c3ccc(Br)cc3c2-c2ccccc2)cc1 | 0.92µM* | 0.82µM* | -8.4% | 8.2% | -7.2% | 5.8%
Cc1ccc(Cn2c(SCCN3CCCCC3)nc3c2c(=O)n(C)c(=O)n3C)cc1 | 14.6µM* | ? | -3.7% | 3.8% | 14.7% | -4.1%
CN(C)C(=O)c1cccc(-c2cnc3c(NC=O)cc(-c4ccccc4F)cn23)c1 | 18.4µM* | ? | -10.8% | nt | nt | nt
O=C(C[n+]1cc(-c2ccccc2)n2c1CCCCC2)c1ccc(Br)cc1 | 23.1µM* | 20.6µM* | -7.5% | 8.2% | -14.8% | 12.6%
Cc1ccc(N2C(=O)CSC2c2cccnc2)c(Cl)c1 (stereo not given) | 20.6µM* | 18.4µM* | -21.7% | -1.9% | -2.8% | -3.7%
O=C(Nc1ccccc1)c1ccc(C(=O)Nc2ccccc2)nc1 | ? | ? | 18.9µM* | 0.0% | -10.8% | 0.2%
O=C(NCc1ccco1)c1ccc(C(=O)NCc2ccco2)cc1 | -6.8% | -11.3% | -8.5% | nt | -18.6% | nt
Cc1ccccc1C(=O)N1c2ccccc2OCC1C(C)(C)C (stereo not given) | 20.6µM* | ? | -7.1% | nt | -11.3% | -5.3%
CCCCc1c(-c2cccc(OC)c2)ncn1CCc1ccccc1OC | 18.4µM* | 14.6µM* | -6.4% | nt | nt | nt
Cc1cc(C)cc(NC(=O)C2CCN(S(=O)(=O)c3cccc(-c4noc(C)n4)c3)CC2)c1 | 20.6µM* | 16.4µM* | nt | 5.4% | 18.2% | -12.1%
CC(=O)n1cc([C@@H]2C=C(C(=O)Nc3ccccc3)O[C@H](OCc3ccc(CO)cc3)C2)c2ccccc21 | 13µM* | 23.1µM* | 18.0% | 5.1% | -15.5% | -6.5%
COc1cccc(NC(=S)N2CCN(C(c3ccccc3)c3ccccc3)CC2)c1 | -9.7% | -0.9% | -4.6% | -2.6% | 8.4% | -5.6%
Cc1cc(NC(=O)NCc2ccc3c(c2)CCN3C(=O)c2ccccc2)ccc1Br | 16.4µM* | ? | nt | 2.7% | 2.5% | -4.0%
CCn1c(-c2ccccc2F)nc2cc(NC(C)=O)cc(C(=O)N(C)Cc3ccc4nccnc4c3)c21 | -19.8% | ? | nt | nt | nt | nt
CCCCN1C(=O)N(c2ccccc2Cl)C(C)(O)CC1(C)C (stereo not given) | ? | -14.0% | -8.5% | nt | -6.3% | -8.8%
SMILES | TDP1 cell noCPT | DT40 TDP1 CPT | PLK1 PBD inh | TDP1 block | VDR inh | GCN5L2 inh
Cc1cccc(NS(=O)(=O)c2nnc(NC(=O)C3CCCCC3)s2)c1 | ? | ? | -5.7% | 3.9% | -7.7% | -28.6%
Cn1c(O)c(N=NC(N)=S)c2ccccc21 | 5.31µM* | 6.68µM* | nt | nt | ? | -29.0%
COc1ccccc1-c1cn[nH]c1-c1ccc(OCc2ccc(F)cc2)cc1O | ? | ? | -5.2% | nt | -7.3% | -10.1%
Cc1noc(C)c1-c1ccc2ncnc(NC(C)c3ccccc3)c2c1 (stereo not given) | nt | nt | nt | 7.9% | nt | nt
Cc1ccc(S(=O)(=O)N2CCC(=O)N(C(COCc3cccc(C)c3)C(C)C)CC2)cc1 (stereo not given) | ? | ? | ? | -5.5% | -14.3% | -2.6%
OC(COc1ccc(Cl)cc1)CN1CCC(Cc2ccccc2)CC1 (stereo not given) | ? | ? | -6.6% | 3.5% | 20.8% | -3.3%
CCCCOC(=O)c1ccc(NC(=O)/C(C#N)=C/c2ccc(-c3ccccc3)o2)cc1 | 16.4µM* | 16.4µM* | nt | -2.2%[12.3 µM] | 19.3% | -5.9%
CCN(C(=O)c1ccc2c(SCC(=O)O)c3c(nc2c1)CCC3)c1cc(Cl)ccc1OC | -12.8% | -2.8% | -11.8% | 4.9% | ? | -8.4%
O=c1c2cc(Cl)cc(Cl)c2nc2n1CCC2 | -3.9% | -4.3% | -7.1% | 1.8% | 3.6% | -8.2%
Cc1cc(C)c2[nH]c(=O)c(C(c3nnnn3CC3CCCO3)N3CCC(C)CC3)cc2c1 (stereo not given) | ? | ? | -15.6% | 4.8% | -12.2% | -6.1%
CCOC(=O)c1sc2ccccc2c1S(=O)(=O)N1CCN(c2cc(C)ccc2C)CC1 | ? | ? | nt | 0.6% | 20.6% | 5.5%
CCCCOC(=O)c1ccc(-c2ccc(/C=N/NC(=S)NCC)o2)cc1 | 7.31µM* | 5.8µM* | -0.3% | 4.7% | -4.2% | -5.1%
Cc1cc(=O)n2nc(N3CCC(C(=O)NC(C)c4ccccc4)CC3)sc2n1 (stereo not given) | -3.2% | ? | 4.7% | 0.0% | 4.2% | 1.8%
COC(=O)c1c(NC(=O)c2cccc(S(=O)(=O)N3CCN(C)CC3)c2)sc(C)c1C | 14.6µM* | 14.6µM* | ? | nt | -6.6% | 0.5%
